CYP2C9 act: human CYP2C9 activators, primary screen, biochemical, luminescence; Cytochrome P450 2C9 (Homo sapiens), P11712; activation factor at 5 µM; recombinant CYP2C9, luciferin-H conversion; hits give high values; factor 1 = untreated enzyme, 0 = blocked; AID 1024, 2008; 1.4% of 96,000 active;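 active = activation factor of 2 or more for CYP2C9 at a 5 µM dose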;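 also: 0 = sulfaphenazole-blocked wells and 1 = vehicle-only wells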
sEH inhibitor: soluble epoxide hydrolase inhibitors, primary screen, biochemical, human sEH; recombinant human sEH enzymatic activity assay; 0.34% of 91,000 active; Bifunctional epoxide hydrolase 2 (Homo sapiens), P34913; inhibition, % at 2 µM; in the data active = inhibition above about 80%
sEH activator: soluble epoxide hydrolase activators, primary screen, biochemical, human sEH; purified human sEH enzymatic activity, activator screen; activation, % at 2 µM; 0.04% of 91,000 active; AID 717, 2007; in the data active = activation above about 37%
CYP2C19 activ: human CYP2C19 activators, primary screen, biochemical, luminescence. Cytochrome P450 2C19 (Homo sapiens), P33261. recombinant CYP2C19, luciferin-H EGE luminescence; hits give high values; 0 = fully inhibited enzyme, 1 = untreated enzyme. activation factor at 5 µM. 96,000 tested, under 10 active. AID 1025, 2008;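 active = activation factor of at least 2 at 5 µM in the primary screen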;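 also: 0 = wells with 2.5 mM tranylcypromine and 1 = vehicle-only wells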
CYP2C9 inhib: blockers of cytochrome P450 2C9 activity – biochemical, luminescence, ADME assay, primary screen; P11712; CYP2C9 Supersomes, luciferin-H conversion; inhibition, % at 5 µM; 20% of 96,000 active;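 active = blocking of liver enzyme CYP2C9 beyond about 50% at 5 µM, limit read from the data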
CYP2C19 inh: blockers of cytochrome P450 2C19 activity – biochemical, luminescence, ADME assay, primary screen. P33261. CYP2C19 Supersomes, luciferin-H EGE luminescence, 30 min. inhibition, % at 5 µM. 21% of 96,000 active. AID 778, 2007;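 active = CYP2C19 inhibition above a set limit at 5 µM in the primary screen, cut at about 50% in these data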;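 also: plate controls were negative control wells for no effect and 2.5 mM tranylcypromine positive control for full effect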
* = called active by the depositor; . = no result given. This is a sample that favours compounds with a hit; in the whole collection about 27% have one here.

SMILES	CYP2C9 act	sEH inhibitor	sEH activator	CYP2C19 activ	CYP2C9 inhib	CYP2C19 inh
COc1cc(NS(=O)(=O)c2ccc(C)c(C)c2)c(OC)cc1Cl	0.1	-6	9	0	95*	100*
Cc1ccc(-c2nnc3sc(-c4ccncc4)nn23)cc1	1	-5	8	0.7	4	33
CCOC(=O)C(C(C)=O)c1c(Br)c(O)c(O)c2c(C(=O)c3ccc(C)cc3)coc12 (stereo unspecified)	0	6	-4	0.7	98*	32
COc1ccc(C)cc1NC(=O)CN(c1ccc(F)cc1)S(C)(=O)=O	0.3	7	-8	0.7	65*	31
O=C(Nc1nnc(COc2ccc(Cl)cc2)s1)c1ccc([N+](=O)[O-])cc1	1	19	-16	1.1	-2	-14
CCOC(=O)C1CCCN(C(=O)CCc2ccccc2)C1 (stereo unspecified)	0.8	3	1	0.6	18	36
CC(=O)NCCn1c(SCC(=O)NCc2ccco2)nc2ccccc2c1=O	1.2	1	-4	0.2	-15	85*
Cc1cc(C)nc(-n2nc(C)c3c(=O)[nH]c(C(F)(F)F)nc32)n1	1	9	-9	0.9	4	9
CCOc1ccccc1NC(=O)CSc1nnc(-c2cnccn2)n1CC	0.5	.	.	0.1	45	88*
